activity, negative = inhibition data for 37 compounds are collected here from PubChem BioAssay (NCATS).

Records with an inconclusive call do not appear. Calls of active or inactive are those of the source. The call rests on the fitted dose curve; in most records, active means well fitted curve in either direction with a large enough effect (not every such curve was filed as active); inconclusive means small, poorly fitted or top-dose-only effect, or another doubt; inactive means flat fitted curve, though single readings scatter.
On the % scale 0 is the no-effect control and ±100 the full control effect.

The first assay can be described thus: Stat Signaling Pathway (AID 446).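 Further: ME-180 cervical cancer cells given 40 pM IL-6 alongside compound.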 The settings on record: ME-180 SIE beta-lactamase reporter, IL-6 stimulated, 5 h; at 17.2 µM (top of the series). The procedure:
NCGC Assay Overview: The IL-6/STAT signaling pathway was assayed in ME-180 cervical carcinoma cells by a beta-lactamase reporter gene controlled by a STAT Inducible Element (SIE). This reporter is induced by IL-6 at 40 pM AC50 and inhibited by the pan JAK inhibitor, 2-(1,1-Dimethylethyl)-9-fluoro-3,6-dihydro-7H-benz[h]-imidaz[4,5-f]isoquinolin-7-one, at approximately 10 nM AC50. Plated cells were incubated overnight and on the following day, stimulated with 40 pM IL-6 for 5 hrs. The assay was screened at the AC50 of IL-6 activation to identify both inhibitors and activators of IL-6/STAT signaling.
NCGC Assay Protocol Summary: Cells were trypsinized, washed in assay medium (AM, OPTI MEM with 0.5% fetal bovine serum, 0.1 mM nonessential amino acids, 1 mM sodium pyruvate, 10mM HEPES pH 7.3, 100U/ml penicillin, and 100 ug/ml streptomycin) and suspended at 6 x 10e5/ml in AM. Approximately […] cells in 5 uL/well was dispensed into 1536 well plates and the cells were incubated overnight at 37 C. 23 nL of compound were delivered by a pin tool and 1 uL of IL-6 (40 pM final concentration in AM) was added. After centrifugation at 1000 rpm for less than a minute, plates were incubated at 37C for 5 hrs. One uL of detector mix (LiveBLAzerTM, Invitrogen) was added, the plates incubated at room temperature for 2.5 hrs, and fluorescence intensity at 460 and 530 nm emission was measured at 405 nm excitation by an Envision (Perkin Elmer) or Safire II (Tecan). Data were normalized by GeneData to the controls for AC90 stimulation (300 pM IL-6) and to AC90 inhibition (125 nM Jak inhibitor, 40 pM IL-6 in AM).
Take `COc1ccccc1N1CCN(CCCCNC(=O)c2ccc3ccccc3c2)CC1`: the activity, negative = inhibition was 5.11% (inactive).

`COc1ccc(C(=O)NCc2cccnc2)cc1C(=O)NCc1cccnc1`: the activity, negative = inhibition is 2.24% (inactive).

Regarding `CCCn1c(=O)c2[nH]c(C3CCCC3)nc2n(CCC)c1=O`, the activity, negative = inhibition is -4.29% (inactive).

Staying with this assay, now noted: ME-180 SIE beta-lactamase reporter, IL-6 stimulated, 5 h; at 38 µM (top of the series).
`COc1ccccc1N1CCN(CCCCNC(=O)c2ccc3ccccc3c2)CC1`: the activity, negative = inhibition is -1.2% (inactive).

Turning to `COc1ccc(C(=O)NCc2cccnc2)cc1C(=O)NCc1cccnc1`, the activity, negative = inhibition was -27.6% (inactive).

For the compound `CCCn1c(=O)c2[nH]c(C3CCCC3)nc2n(CCC)c1=O`, the activity, negative = inhibition is -11.4% (inactive).

Staying with this assay, now noted: ME-180 (cervical carcinoma) SIE beta-lactamase reporter, IL-6 stimulated, 5 h; at 38 µM (top of the series) unless noted.
For the compound `c1ccc2nc(C3=NCCN3)ccc2c1`, the activity, negative = inhibition is 0.247% (inactive).

Take `CSC(=N)N`: the activity, negative = inhibition is -2.27% (inactive).

For `Oc1ccc(Cn2cc[nH]c2=S)cc1`, the activity, negative = inhibition is 25% (inactive).

On to `N=C(N)c1ccc(OCCCCCOc2ccc(C(=N)N)cc2)cc1` (tested in a mixture with another compound), for which the activity, negative = inhibition is -3.59% (inactive).

On to `N[C@@H](Cc1c[nH]c2ccccc12)C(=O)O`, for which the activity, negative = inhibition was -9.87% (inactive).

As for `NCCS(=O)O`, the activity, negative = inhibition was -6.03% (inactive).

Turning to `NC(=O)c1ccccc1`, the activity, negative = inhibition was -35.6% (inactive).

As to `NC(N)=[N+]1CCc2ccccc2C1`, the activity, negative = inhibition is 19.1% (inactive).

Regarding `C[C@H](O)C(=O)C1=Nc2c(nc(N)[nH]c2=O)NC1`, the activity, negative = inhibition is -2.31% (inactive).

As for `N#CC(C#N)=C(N)/C(C#N)=C/c1ccc(O)cc1`, the activity, negative = inhibition is 5.06% (inactive).

`COc1ccc(CCN(C)CCc2ccc(OC)c(OC)c2)cc1OC`: the activity, negative = inhibition was -14.4% (inactive).

On to `O=C(O)C1CCNCC1`, for which the activity, negative = inhibition is -8.76% (inactive).

As for `O=C(O)c1cccnc1C(=O)O`, the activity, negative = inhibition was -7.1% (inactive).

In the case of `COc1ccccc1N1CCN(CCCNc2c(C)c(=O)n(C)c(=O)n2C)CC1`, the activity, negative = inhibition is 0.762% (inactive).

On to `CNc1cc(NS(=O)(=O)c2ccc(N)cc2)nc(NC)n1`, for which the activity, negative = inhibition was 13.2% (inactive).

Take `NC1(C(=O)O)CCCCC1`: the activity, negative = inhibition was 9.73% (inactive).

As to `N#Cc1cc2nc(O)c(O)nc2cc1[N+](=O)[O-]`, the activity, negative = inhibition was -26.5% (inactive).

`C=CC[C@H](N)C(=O)O`: the activity, negative = inhibition was 7.83% (inactive).

Turning to `C[N+](C)(C)CC=O`, the activity, negative = inhibition is 17.9% (inactive).

For `Cc1cccc(C(=O)NCN2CCN(c3ccccc3C#N)CC2)c1`, the activity, negative = inhibition is -3.73% (inactive).

Regarding `O=c1oc(Cl)c(Cl)c2ccccc12`, the activity, negative = inhibition is 22.3% (active).

Take `O=C(c1ccc2c(c1)OCCO2)N1CCCCC1`: the activity, negative = inhibition was 25% (inactive).

As for `CN[C@H](CC(=O)O)C(=O)O`, the activity, negative = inhibition was 2.84% (inactive).

On to `CCCc1c(OCCCOc2ccc(OCC(=O)O)cc2)ccc(C(C)=O)c1O`, for which the activity, negative = inhibition is 11.2% (inactive).

For the compound `Fc1ccc(CN(C2=NCCN2)c2c(Cl)cccc2Cl)cc1`, the activity, negative = inhibition was -4.64% (inactive).

On to `C=CCn1c(=O)c2c(nc(-c3ccc(S(=O)(=O)O)cc3)n2C)n(C)c1=O`, for which the activity, negative = inhibition is 20.8% (inactive).

For the compound `O=c1onc2n1-c1cc(Br)ccc1OC2`, the activity, negative = inhibition was -16.1% (inactive).

On to `O=C(O)C1=CCNCC1`, for which the activity, negative = inhibition was 16.7% (inactive).

Turning to `CCCCCCCC/C=C\CCCCCCCC(=O)NCCc1ccc(O)c(O)c1`, the activity, negative = inhibition was 0.267% (inactive).

Take `N=C(N)c1ccc(N)cc1`: the activity, negative = inhibition was -11.4% (inactive).

Take `NCCCCN`: the activity, negative = inhibition is -10.8% (inactive).

As to `Cn1ccnc1`, the activity, negative = inhibition is 8.3% (inactive).

On to `N[C@H](C(=O)O)c1cc(O)cc(O)c1`, for which the activity, negative = inhibition was 9.71% (inactive).

For `NCCCNCCCCNCCCN`, the activity, negative = inhibition was -4.41% (inactive).
